pAkt inh – inhibitors of Akt phosphorylation. actives 0.32% (n = 360,000). activity change, % for hits at 50 µM. Neuro2A IGF-stimulated pAkt S473 HTRF, 20 min; active compounds read low; in the data active means activity change below about -80%; inconclusive means mostly about -51% to -80%; further: on the % scale 0 is the no-effect control and ±100 the full control effect
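Neuro2A cells in DMEM with 0.5% FBS, overnight at 37 deg C, given compound at single 50 µM final, then IGF (6 nM final) for 20 min at 37 deg C. Lysed; phospho-Akt Ser473 by HTRF after 24 h, 665/615 ratio.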
RXFP1 agonist – agonists of human relaxin receptor RXFP1. Q9HBX9. HEK293T-RXFP1 cAMP TR-FRET, 30 min; response scale: percent of porcine relaxin response, buffer zero. Potency, µM (titrated, usually from 57.5 µM), for the others: at the top dose activation, most hits filed as activators. actives 0.3% (n = 370,000). AID 2676; active means well fitted activation curve with a large enough effect; inconclusive means small, poorly fitted or top-dose-only effect; further: potency means the concentration at half of the fitted maximal effect; on the % scale 0 is the no-effect control and ±100 the full control effect; nearly all actives have a fitted effect of over 60% in size
Target sequence (Q9HBX9 whole entry, looked up): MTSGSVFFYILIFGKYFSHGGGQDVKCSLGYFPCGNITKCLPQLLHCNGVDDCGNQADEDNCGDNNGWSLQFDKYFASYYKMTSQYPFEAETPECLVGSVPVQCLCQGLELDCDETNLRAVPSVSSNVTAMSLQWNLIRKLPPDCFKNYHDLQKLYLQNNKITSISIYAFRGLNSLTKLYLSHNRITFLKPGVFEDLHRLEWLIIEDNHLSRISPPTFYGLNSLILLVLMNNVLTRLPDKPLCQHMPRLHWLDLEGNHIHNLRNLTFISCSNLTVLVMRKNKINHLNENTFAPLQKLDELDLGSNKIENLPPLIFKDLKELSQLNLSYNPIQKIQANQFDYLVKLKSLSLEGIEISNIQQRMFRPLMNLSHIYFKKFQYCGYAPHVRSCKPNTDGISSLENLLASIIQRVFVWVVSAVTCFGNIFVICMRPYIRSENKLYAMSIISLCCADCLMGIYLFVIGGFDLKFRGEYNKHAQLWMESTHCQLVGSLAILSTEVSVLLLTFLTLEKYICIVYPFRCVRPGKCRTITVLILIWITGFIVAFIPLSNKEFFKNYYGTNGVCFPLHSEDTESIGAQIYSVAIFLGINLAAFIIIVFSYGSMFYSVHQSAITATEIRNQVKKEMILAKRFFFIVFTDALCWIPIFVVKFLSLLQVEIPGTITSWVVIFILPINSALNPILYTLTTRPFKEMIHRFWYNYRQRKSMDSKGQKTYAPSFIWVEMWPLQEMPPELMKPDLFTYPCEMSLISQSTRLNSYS
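cAMP rise read by TR-FRET after 30 min, 37C compound exposure (up to 58 uM) in RXFP1-transfected HEK293 cells with Ro 20174 present. EC50 from Hill-equation fits, with 29 nM porcine relaxin as 100% and buffer as basal.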
gsp antag – gsp mutant antagonism; gsp-mutant cells, cAMP HTRF, 30 min; Potency, µM (highest dose often 76.9 µM), for the others: at the highest dose activity change, negative = inhibition, actives largely listed as inhibitors; actives 0.4% (n = 340,000); AID 624288; calls by dose curve; cell line not stated here;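 further: intracellular cAMP measured with PDE inhibitor Ro 20-1724 present during compound exposure; potency means the concentration at half of the fitted maximal effect; on the % scale 0 is the no-effect control and ±100 the full control effect; nearly all actives have a fitted effect of over 65% in size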
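Measurement of cellular cAMP by homogeneous time-resolved fluorescence following a 30 min compound exposure at 37C. The PDE inhibitor […] was present throughout; the assay buffer was DPBS with 0.05% BSA and 0.005% Tween 20.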
gsp agonist – gsp mutant agonism; gsp mutant cells, cAMP HTRF, 30 min; Potency, µM (series often up to 76.9 µM), for inactives: top-dose activation (cAMP increase), most hits filed as activators; actives 0.13% (n = 340,000); active means well fitted activation curve with a large enough effect; inconclusive means small, poorly fitted or top-dose-only effect, or another doubt; inactive means no such curve, though single readings can be large or run the other way; cell line not stated here;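 further: phosphodiesterase inhibitor Ro 20-1724 added with compounds to block cAMP breakdown; potency means the concentration at half of the fitted maximal effect; nearly all actives have a fitted effect of over 60% in size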
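Cells in DMEM/10% FBS with G418 were pretreated with compounds in DMSO plus […] (300 uM stock) for 30 min at 37C. cAMP was measured by HTRF (cAMP-d2 plus anti-cAMP antibody-K) after 30 min at room temperature.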
RXFP1 antag – blocks the human relaxin receptor RXFP1; Q9HBX9; HEK293-RXFP1, relaxin-stimulated cAMP HTRF, 30 min; active compounds read low; activity change, negative = inhibition, % at 57.5 µM; actives 0.59% (n = 350,000);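 active means activity change of -60% or lower, but not beyond a set lower limit; inconclusive means change between -60% and -40%, or beyond the set limit; inactive means change above -40%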; further: on the % scale 0 is the no-effect control and ±100 the full control effect
* hit, by the source's call; i = inactive; ? = inconclusive; / = no result given; [ ] = another dose, or the depositor's remark. Most compounds without a hit are left out; they make up all but 1.2% or so of the library.

SMILES	pAkt inh	RXFP1 agonist	gsp antag	gsp agonist	RXFP1 antag
Cc1cccc(-n2c(O)c(C=NCc3ccccn3)c3ccccc3c2=O)c1	i	0%	0%	-6%	-3
CCOc1nc(C)ccc1-c1noc(C)n1	-110%*	-1%	3%	-23%	-3
Cc1cc(Cl)ccc1OCC(=O)N1CCC(c2nc3ccccc3o2)CC1	/	1%	/	/	?
CCOC(=O)c1c(NC(=O)c2ccc(S(=O)(=O)N3CCC(C)CC3)cc2)sc2c1CCN(C)C2	/	-36%	/	/	-63*
CCOC(=O)c1c(C)n(-c2ccccc2)c2ccc(OC(=O)c3ccccc3NC(=O)C(C)(C)C)cc12	/	0%	/	/	-64*
Cc1ccc(NC(=O)c2cccn2-c2nnc(N3CCCCC3)s2)cc1Cl	/	-2%	/	/	-12
COc1ccccc1-c1c(C)nn2c(N3CCOCC3)cc(C)nc12	i	0%	-2%	3%	4
Cc1ccc(C2CC(=O)N(Cc3ccccc3F)c3c2c(C)nn3-c2nc(C)cc(C)n2)cc1 (configuration not stated)	/	3%	/	/	-3
COc1ccc2oc(=O)c(-c3csc(Nc4ccc(O)cc4)n3)cc2c1	i	-3%	25µM*	0%	-39
Cc1nc2c(C)cccc2cc1C(=O)N/N=C/c1ccc(O)cc1	i	2%	4%	-62%	16
CNC(=S)N(Cc1ccco1)Cc1cc2cc(OC)c(OC)cc2[nH]c1=O	i	0%	6.3µM*	-3%[15.4 µM]	-2
C[C@]12C(=O)N(c3ccc(F)cc3)C(=O)N1[C@@H]1c3ccccc3OC[C@@H]1[C@H]2c1ccccc1	i	1%	3%	12%	/
O=C(NC1CCCC1)c1ccc2c(c1)N(Cc1ccc(C(F)(F)F)cc1)C(=O)c1ccccc1S2	/	2%	/	/	/
C[C@@]12C(=O)N(c3ccc(C(F)(F)F)cc3)C(=O)N1[C@@H]1c3ccccc3OC[C@@H]1[C@H]2c1ccccc1	i	0%	32µM*	/	/
CCOC(=O)c1c(-c2ccccc2)oc2ccc(OCC)cc12	i	2%	-9%	9%	-13
Cn1c2c(c(=O)n3ncnc13)CCCC2	i	22µM*	15%	31%[15.4 µM]	-10
CN(C)c1ccc(/C=N/NC(=O)COc2ccccc2)cc1	i	3%	-14%	1%	-7
CCOc1ccc(/C=N/NC(=O)c2ccccc2O)cc1CN1CC2CC(C1)c1cccc(=O)n1C2 (configuration not stated)	i	0%	35µM*	/	/
O=C(O)CNS(=O)(=O)c1ccc2c(c1)C(=O)c1cc(S(=O)(=O)NCC(=O)O)ccc1-2	i	28%	3%	13µM*	2
CCOc1ccc(C2c3c(oc4ccc(C)cc4c3=O)C(=O)N2CCCN(C)C)cc1 (configuration not stated)	/	1%	/	/	-11
COc1ccc(/C(N)=C/C(=O)C(C)(C)C)cc1	i	3%	1%	-35%	-19
COc1nc(N(C)C)nc(N(OC)S(=O)(=O)c2ccccc2Cl)n1	i	1%	-4%	-18%	-7
CCCC(=O)Nc1nc(-c2ccc(Cl)s2)cs1	i	0%	0%	-4%	-4
CC1CCc2c(nc3nc[nH]n3c2=O)C1 (configuration not stated)	-102%*	6%	5%	6%	-13
CCCn1c2ccccc2c2cnn(CC(=O)NCCc3cc(OC)ccc3OC)c(=O)c21	/	8%	/	/	1
SMILES	pAkt inh	RXFP1 agonist	gsp antag	gsp agonist	RXFP1 antag
O=C(NC1CC1)c1cccc(Nc2ccc(-c3ccc4c(c3)OCCO4)nn2)c1	i	-3%	32µM*	-18%	-19
CC(=O)c1ccc(N2CCN(C(=O)CCCc3nc4ccccc4s3)CC2)cc1	i	-2%	32µM*	-5%	1
Cc1cccc(-n2c(O)c(C=NCCCN3CCOCC3)c3ccccc3c2=O)c1	-121%*	2%	-3%	0%	1
Cc1cc(C)cc(NC(=O)COC(=O)c2n[nH]c3ccccc23)c1	i	1%	10µM*	-25%[15.4 µM]	-25
Cc1nc2ccc3nc(NC(=O)c4ccc(S(=O)(=O)N5CCOCC5)cc4)sc3c2s1	-100%*	3%	-1%	-24%	-18
N#CC(C#N)=C1NC(N)=C(C#N)C(c2ccccc2)=C1C#N	/	28µM*	/	/	/
O=C(CCc1ccccc1)N(Cc1cccnc1)c1nc2c(F)cc(F)cc2s1	/	0%	/	/	-86*
COCCN(C(=O)c1ccco1)C(C(=O)NC1CCCC1)c1cccs1 (configuration not stated)	-92%*	0%	13%	1%	-5
NC(CS)C(=O)O (configuration not stated)	/	/	/	/	6
CC1=NN(c2ccccc2)C(=O)/C1=C/C=C/c1ccc(N(C)C)cc1	i	-19%	35µM*	5%	-21
O=C(NC(Cc1c[nH]c2ccccc12)C(=O)Nc1ccc(OC(F)(F)F)cc1)c1cccs1 (configuration not stated)	i	0%	4%	0%[15.4 µM]	-71*
CC1(C)CC2(CC(c3ccc(F)cc3)c3ccc(O)cc3O2)NC(=S)N1 (configuration not stated)	i	0%	-10%	-42%	-19
O=C(Nc1ccc(Cc2ccncc2)cc1)C1CCC(N2C(=O)C3C4C=CC(C5CC45)C3C2=O)CC1 (configuration not stated)	i	-2%	7.9µM*	?	-16
CCCc1cc(C(=O)Nc2ccc(C(=O)c3ccc(F)cc3)cc2)n(C)n1	i	1%	35µM*	21%	-14
Cn1c(=O)n(C)c2cc([N+](=O)[O-])c(N3CCN(S(=O)(=O)c4ccccc4)CC3)cc21	i	-1%	25µM*	-61%	0
C[C@@H](CN1CC(=O)NC(=O)C1)N1CC(=O)NC(=O)C1	/	/	/	/	-15
CC(C)(Oc1ccc(Cl)cc1)C(=O)OCCCOC(=O)C(C)(C)Oc1ccc(Cl)cc1	/	/	/	/	-23
COC(=O)C1=C(C)OC(N)=C(C#N)C1c1ccccc1 (configuration not stated)	i	1%	-4%	1%	-6
CC(=O)CSc1nnc2cc(C)c3cc(C)cc(C)c3n12	/	1%	/	/	2
CCOC(=O)N1CCN(Cc2ccc(O)c3ncccc23)CC1	i	-3%	5%	1%	-30
Cc1nc2ccccc2c(N)c1C(=O)/C=C/c1ccccc1	i	-1%	3%	?	-83*
Cc1ccc(OCCn2c(CNc3cccc(C)c3)nc3ccccc32)cc1	/	-1%	/	/	?
CCc1nnc(NC(=O)c2nc(S(=O)(=O)Cc3cccc(C)c3)ncc2Cl)s1	i	-4%	16µM*	-19%[15.4 µM]	-34

Screening data deposited in PubChem BioAssay by National Center for Advancing Translational Sciences (NCATS).
